Results filed as inconclusive are left out. Where a call stands in place of a potency, no number is given. Values without a mark were called inactive. Activity calls are given as the source filed them. Unless noted, calls come from the whole dose curve.
How the values were obtained:
[1] = qHTS assay to identify small molecule agonists of the peroxisome proliferator-activated receptor delta (PPARd) signaling pathway - cell viability counter screen (AID 743211; active = well fitted curve in the direction sought with a large enough effect in the repeat runs; an effect the other way counts as inactive or inconclusive; note: nearly all actives have a fitted effect of over 55% in size)
Method in brief: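 Following 5 h plating at 37 C and 5% CO2, PPARd UAS-bla HEK293H cells took up test compounds for 17 h. Viability was quantified by luminescence 30 min after CellTiter-Glo addition at room temperature.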

[2] = molecular target: Peroxisome proliferator-activated receptor delta (Homo sapiens) (UniProt Q03181); assay: qHTS assay to identify small molecule agonists of the peroxisome proliferator-activated receptor delta (PPARd) signaling pathway (AID 743212)
Chain of Peroxisome proliferator-activated receptor delta (Homo sapiens) (Q03181 whole entry, looked up): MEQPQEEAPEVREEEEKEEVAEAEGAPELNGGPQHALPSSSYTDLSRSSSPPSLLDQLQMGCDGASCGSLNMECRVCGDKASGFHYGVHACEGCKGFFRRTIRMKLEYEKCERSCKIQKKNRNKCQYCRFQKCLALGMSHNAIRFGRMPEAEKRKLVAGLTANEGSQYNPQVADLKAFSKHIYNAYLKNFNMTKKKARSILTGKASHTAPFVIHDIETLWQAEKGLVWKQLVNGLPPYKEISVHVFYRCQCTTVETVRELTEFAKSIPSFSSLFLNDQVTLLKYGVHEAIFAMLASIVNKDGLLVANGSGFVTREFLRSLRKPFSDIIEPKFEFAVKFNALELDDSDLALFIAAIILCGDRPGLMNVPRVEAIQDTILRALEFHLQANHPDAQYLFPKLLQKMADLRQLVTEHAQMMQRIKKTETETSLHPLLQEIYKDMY
Method in brief: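 Tox21 library screened in GeneBLAzer PPARd UAS-bla HEK293H cells. After compound treatment at 37 C, a FRET-based beta-lactamase substrate was applied for 2 h and fluorescence recorded.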

[3] = molecular target: Peroxisome proliferator-activated receptor delta (Homo sapiens) (UniProt Q03181); assay: qHTS assay to identify small molecule antagonists of the peroxisome proliferator-activated receptor delta (PPARd) signaling pathway (AID 743215; active = well fitted inhibition curve with a large enough effect in the signal ratio in the repeat runs, not every such curve was filed as active; the % refers to the signal ratio;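 note: cells stimulated with agonist L165041 at 300 nM final during compound exposure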; note: potency is the fitted concentration of half-maximal effect)
Method in brief: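 Screen format: qHTS, antagonist mode. HEK293H PPARd-bla cells received compound and 300 nM L165041 (final), 17 h, 37 C. Beta-lactamase detected via FRET substrate fluorescence, 2 h, room temperature.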

[4] = qHTS assay to identify small molecule agonists of the farnesoid-X-receptor (FXR) signaling pathway - cell viability counter screen (AID 743218; active = well fitted curve in the direction sought with a large enough effect in the repeat runs; an effect the other way counts as inactive or inconclusive; note: nearly all actives have a fitted effect of over 45% in size; note: potency is the fitted concentration of half-maximal effect)
Method in brief: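 Same-well cytotoxicity check on FXR-UAS-bla HEK 293T cells: 5 h attachment, 16 h compound at 37 C, CellTiter-Glo luminescence read at room temperature after 30 min.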

[5] = molecular target: Bile acid receptor (Homo sapiens) (UniProt Q96RI1); assay: qHTS assay to identify small molecule agonists of the farnesoid-X-receptor (FXR) signaling pathway (AID 743220; active = well fitted activation curve with a large enough effect in the signal ratio in the repeat runs, not every such curve was filed as active; the % refers to the signal ratio)
Chain of Bile acid receptor (Homo sapiens) (Q96RI1 whole entry, looked up): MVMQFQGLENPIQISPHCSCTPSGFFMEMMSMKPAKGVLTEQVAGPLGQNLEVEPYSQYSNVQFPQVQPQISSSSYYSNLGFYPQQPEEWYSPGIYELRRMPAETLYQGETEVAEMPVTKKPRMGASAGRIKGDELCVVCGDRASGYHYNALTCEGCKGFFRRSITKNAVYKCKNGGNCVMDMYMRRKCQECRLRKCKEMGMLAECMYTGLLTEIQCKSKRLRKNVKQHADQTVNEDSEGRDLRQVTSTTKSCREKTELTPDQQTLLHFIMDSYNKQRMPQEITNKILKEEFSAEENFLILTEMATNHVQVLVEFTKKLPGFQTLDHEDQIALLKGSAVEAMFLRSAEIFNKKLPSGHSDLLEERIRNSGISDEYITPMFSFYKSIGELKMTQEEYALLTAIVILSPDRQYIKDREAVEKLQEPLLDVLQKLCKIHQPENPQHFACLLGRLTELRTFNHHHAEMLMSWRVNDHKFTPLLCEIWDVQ
Method in brief: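 FXR-UAS-bla HEK 293T cells carrying a UAS-driven beta-lactamase reporter were plated for 5 h at 37C/5% CO2, then exposed to DMSO-dissolved Tox21 10K compounds for 16 h at 37C. A LiveBLAzer B/G FRET substrate was loaded for 2 h at room temperature before fluorescence reading.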

[6] = molecular target: Vitamin D3 receptor (Homo sapiens) (UniProt P11473); assay: qHTS assay to identify small molecule agonists of the vitamin D receptor (VDR) signaling pathway (AID 743222)
Chain of Vitamin D3 receptor (Homo sapiens) (P11473 whole entry, looked up): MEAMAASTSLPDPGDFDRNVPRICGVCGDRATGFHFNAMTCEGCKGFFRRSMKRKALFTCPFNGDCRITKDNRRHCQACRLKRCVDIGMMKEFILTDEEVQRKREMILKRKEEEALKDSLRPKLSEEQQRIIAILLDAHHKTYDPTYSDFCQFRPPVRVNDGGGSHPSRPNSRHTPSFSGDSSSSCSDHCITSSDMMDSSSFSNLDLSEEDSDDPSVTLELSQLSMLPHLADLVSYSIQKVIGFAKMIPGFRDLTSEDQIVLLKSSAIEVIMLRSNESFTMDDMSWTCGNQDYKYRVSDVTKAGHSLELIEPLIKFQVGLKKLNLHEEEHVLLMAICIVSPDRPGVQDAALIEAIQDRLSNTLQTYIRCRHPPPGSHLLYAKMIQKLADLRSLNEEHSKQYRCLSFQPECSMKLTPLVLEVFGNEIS
Method in brief: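 Using LiveBLAzer B/G FRET detection, agonism was scored in VDR-bla cells exposed overnight (16 h, 37C) to DMSO-dissolved compounds; substrate incubation was 2 h at room temperature.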

[7] = molecular target: Vitamin D3 receptor (Homo sapiens) (UniProt P11473); assay: qHTS assay to identify small molecule antagonists of the vitamin D receptor (VDR) signaling pathway (AID 743223; active = well fitted inhibition curve with a large enough effect in the signal ratio in the repeat runs, not every such curve was filed as active; the % refers to the signal ratio)
Method in brief: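 Beta-lactamase activity in VDR-bla cells is measured by FRET substrate fluorescence (2 h, room temperature) after cells spend 16 h at 37C with test compound and 3 nM final 1alpha,25-dihydroxyvitamin D3.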

[8] = qHTS assay to identify small molecule agonists of the vitamin D receptor (VDR) signaling pathway - cell viability counter screen (AID 743224; active = well fitted curve in the direction sought with a large enough effect in the repeat runs; an effect the other way counts as inactive or inconclusive; note: series mostly up to about 63 µM; nearly all actives have a fitted effect of over 50% in size)
Method in brief: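 Counter screen for cytotoxicity: VDR-bla cells at 2,000 cells/well, 16 h compound exposure, then CellTiter-Glo luminescence after the beta-lactamase measurement.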

[9] = qHTS assay to identify small molecule antagonists of the vitamin D receptor (VDR) signaling pathway - cell viability counter screen (AID 743225; active = well fitted curve in the direction sought with a large enough effect in the repeat runs; an effect the other way counts as inactive or inconclusive; note: nearly all actives have a fitted effect of over 50% in size)
Method in brief: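 In this counter screen, VDR-bla HEK 293T cells receive test compound plus 3 nM final calcitriol for 16 h at 37C. Room-temperature steps of 2 h with the beta-lactamase substrate, then 30 min with CellTiter-Glo, precede the luminescence read.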

[10] = qHTS assay to identify small molecule agonists of the NFkB signaling pathway - cell viability counter screen (AID 1159515); note: nearly all actives have a fitted effect of over 55% in size; note: potency is the fitted concentration of half-maximal effect
Method in brief: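 Counter screen run alongside the NFkB-bla agonist assay: ME-180 reporter cells exposed to compounds for 5 hr, then lysed with CellTiter-Glo in the same wells. Luminescence, read after 30 min, reflects viable cells.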

[11] = qHTS assay to identify small molecule agonists of the endoplasmic reticulum stress response signaling pathway (AID 1159516; active = well fitted activation curve with a large enough effect in the signal ratio in the repeat runs, not every such curve was filed as active; the % refers to the signal ratio)
Method in brief: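 For this screen, HeLa cells stably carrying beta-lactamase under the ER stress response element received test compounds, positive controls or DMSO for 5 hr at 37 C; B/G FRET substrate was then added and dual-wavelength emission recorded.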

[12] = qHTS assay to identify small molecule agonists of the endoplasmic reticulum stress response signaling pathway - cell viability counter screen (AID 1159517); note: nearly all actives have a fitted effect of over 50% in size; note: potency is the fitted concentration of half-maximal effect
Method in brief: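 In parallel with the ESRE reporter read, cytotoxicity was scored by CellTiter-Glo luminescence (30 min, room temperature) on HeLa ESRE-bla cells dosed for 5 hr.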

[13] = qHTS assay to identify small molecule antagonists of the retinoid-related orphan receptor gamma (ROR-gamma) signaling pathway - cell viability counter screen (AID 1159520; active = well fitted curve in the direction sought with a large enough effect in the repeat runs; an effect the other way counts as inactive or inconclusive; note: nearly all actives have a fitted effect of over 50% in size; note: potency is the fitted concentration of half-maximal effect)
Method in brief: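 Tet-on ROR gamma CHO cells were given compounds for 2 hr, then doxycycline hyclate at 1 uM final, and incubated 16 hr at 37 C. Viability was measured as ATP content by CellTiter-Glo luminescence.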

[14] = molecular target: Nuclear receptor ROR-gamma (Homo sapiens) (UniProt P51449); assay: qHTS assay to identify small molecule antagonists of the retinoid-related orphan receptor gamma (ROR-gamma) signaling pathway (AID 1159521; active = well fitted curve in the direction sought with a large enough effect in the repeat runs; an effect the other way counts as inactive or inconclusive; note: nearly all actives have a fitted effect of over 50% in size; note: potency is the fitted concentration of half-maximal effect)
Method in brief: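 Screening format: cell-based luciferase reporter in CHO cells with doxycycline-inducible RORγ. Compound pre-exposure lasts 2 h, doxycycline is 1 uM final, induction runs 16 h at 37 C, and ONE-Glo luminescence is read.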

[15] = qHTS assay to identify small molecule agonists of the AP-1 signaling pathway - cell viability counter screen (AID 1159525); note: nearly all actives have a fitted effect of over 55% in size
Method in brief: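 Same-well cytotoxicity counter screen of the Tox21 10K library in ME-180 cells. The readout is ATP-dependent luminescence after 5 h compound treatment. Data are normalised to DMSO and tetra n-octyl ammonium bromide controls.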

[16] = molecular target: Retinoic acid receptor RXR-alpha (Homo sapiens) (UniProt P19793); assay: qHTS assay to identify small molecule agonists of the RXR signaling pathway (AID 1159527); note: nearly all actives have a fitted effect of over 35% in size
Chain of Retinoic acid receptor RXR-alpha (Homo sapiens) (P19793 whole entry, looked up): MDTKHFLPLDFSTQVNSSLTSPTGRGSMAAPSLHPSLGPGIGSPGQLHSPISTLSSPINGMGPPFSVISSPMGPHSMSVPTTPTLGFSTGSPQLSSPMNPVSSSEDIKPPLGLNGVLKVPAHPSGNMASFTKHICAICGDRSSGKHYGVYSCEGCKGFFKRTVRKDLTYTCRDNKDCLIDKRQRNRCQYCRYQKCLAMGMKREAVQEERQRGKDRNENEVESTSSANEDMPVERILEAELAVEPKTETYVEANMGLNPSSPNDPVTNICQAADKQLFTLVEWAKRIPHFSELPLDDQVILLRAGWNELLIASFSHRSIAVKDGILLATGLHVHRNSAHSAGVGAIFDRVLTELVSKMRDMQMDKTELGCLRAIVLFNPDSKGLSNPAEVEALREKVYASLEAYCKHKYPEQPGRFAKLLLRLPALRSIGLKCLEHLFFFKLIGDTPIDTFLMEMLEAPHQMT
Method in brief: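 Fluorescence ratio readout (460 vs 530 nm) from GeneBLAzer RXR-alpha HEK 293T cells after 16 hr compound treatment; cells seeded 5 hr beforehand in low-serum, charcoal-stripped medium.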

[17] = qHTS assay to identify small molecule antagonists of the peroxisome proliferator-activated receptor delta (PPARd) signaling pathway - cell viability counter screen (AID 743213; active = well fitted curve in the direction sought with a large enough effect in the repeat runs; an effect the other way counts as inactive or inconclusive; note: nearly all actives have a fitted effect of over 50% in size)
Method in brief: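 PPARd-bla HEK293H cells were treated with compounds plus agonist L165041 (300 nM final) for 17 h at 37 C. Viability was then read in the same wells by CellTiter-Glo luminescence after 30 min at room temperature.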

[18] = qHTS assay to identify small molecule agonists of the AP-1 signaling pathway (AID 1159526)
[19] = qHTS assay to identify small molecule antagonists of the farnesoid-X-receptor (FXR) signaling pathway - cell viability counter screen (AID 743221; active = well fitted cell-killing curve with a large enough effect in the repeat runs, not every such curve was filed as active; note: nearly all actives have a fitted effect of over 50% in size; note: potency is the fitted concentration of half-maximal effect)
Method in brief: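 Compound effects on cell number were measured as CellTiter-Glo luminescence in HEK 293T cells expressing FXR-UAS-bla, after 16 h at 37 C with 50 uM CDCA (final).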

[20] = molecular target: Bile acid receptor (Homo sapiens) (UniProt Q96RI1); assay: qHTS assay to identify small molecule antagonists of the farnesoid-X-receptor (FXR) signaling pathway (AID 743217; active = well fitted inhibition curve with a large enough effect in the signal ratio in the repeat runs, not every such curve was filed as active; the % refers to the signal ratio)
Method in brief: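 Quantitative HTS, beta-lactamase reporter format: FXR-UAS-bla HEK 293T cells co-treated 16 h at 37 °C with compounds and 50 uM final chenodeoxycholic acid, then read by B/G FRET fluorescence.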

SMILES	Potency [1]	Potency [2]	Potency [3]	Potency [4]	Potency [5]	Potency [6]	Potency [7]	Potency [8]	Potency [9]	Potency [10]	Potency [11]	Potency [12]	Potency [13]	Potency [14]	Potency [15]	Potency [16]	Potency [17]	Potency [18]	Potency [19]	Potency [20]
O=C(Nc1ccc(F)cc1F)c1cccnc1Oc1cccc(C(F)(F)F)c1	inactive	inactive	inactive	inactive	inactive	inactive	inactive	inactive	inactive	inactive	inactive	inactive	inactive	inactive	inactive	inactive	–	–	–	–
N#CSCc1ccccc1	inactive	inactive	inactive	inactive	inactive	inactive	inactive	inactive	inactive	inactive	inactive	inactive	inactive	–	inactive	inactive	inactive	inactive	–	–
CCOP(=O)(Sc1ccccc1)Sc1ccccc1	inactive	inactive	inactive	–	–	inactive	inactive	–	inactive	inactive	inactive	inactive	inactive	inactive	inactive	–	–	–	inactive	–
O=[N+]([O-])c1ccc(Cl)c(Cl)c1Cl	inactive	inactive	inactive	inactive	–	inactive	–	inactive	–	inactive	inactive	inactive	inactive	inactive	inactive	inactive	inactive	–	inactive	–
CCNS(=O)(=O)C(F)(F)C(F)(F)C(F)(F)C(F)(F)C(F)(F)C(F)(F)C(F)(F)C(F)(F)F	inactive	inactive	inactive	–	inactive	inactive	inactive	–	–	inactive	inactive	inactive	inactive	inactive	inactive	–	inactive	–	inactive	inactive
COc1ccc2[nH]cc(CCN(C(C)C)C(C)C)c2c1	–	inactive	inactive	–	–	inactive	inactive	inactive	inactive	inactive	inactive	inactive	inactive	inactive	inactive	–	inactive	–	–	–
CCN(CC)Cc1nccn1-c1ccc([N+](=O)[O-])cc1C(=O)c1ccccc1Cl	inactive	inactive	inactive	inactive	–	inactive	inactive	inactive	–	inactive	inactive	inactive	inactive	inactive	inactive	–	–	inactive	inactive	–
CC(Cc1ccc(O)cc1)NCC(O)c1cc(O)cc(O)c1 (centres undefined)	inactive	inactive	inactive	–	inactive	inactive	–	inactive	–	inactive	inactive	inactive	inactive	inactive	inactive	inactive	–	–	inactive	–
O=[N+]([O-])c1ccccc1-c1ccccc1	inactive	–	–	inactive	–	–	–	inactive	inactive	inactive	inactive	inactive	inactive	inactive	inactive	inactive	–	–	inactive	–
Cc1ccn2nc(S(=O)(=O)Nc3c(F)cccc3F)nc2n1	inactive	inactive	inactive	inactive	inactive	inactive	inactive	inactive	–	inactive	inactive	inactive	inactive	–	inactive	inactive	inactive	inactive	inactive	–
CCC[CH2][Sn]([CH2]CCC)([O]C(C)=O)[O]C(C)=O	–	–	19.7 µM (active)	11.1 µM (active)	–	–	–	–	inactive	11.1 µM (active)	inactive	1.97 µM (active)	0.0978 µM (active)	0.0692 µM (active)	–	–	–	–	17.5 µM (active)	–
CCC(C)c1cccc(C(C)CC)c1O (centres undefined)	inactive	inactive	inactive	inactive	inactive	–	–	–	–	inactive	inactive	inactive	inactive	inactive	–	inactive	inactive	–	inactive	–
[C-]1=CC=CC1.[Cl][Zr+2][Cl].c1cc[cH-]c1	inactive	–	–	inactive	–	inactive	–	–	inactive	inactive	inactive	inactive	inactive	inactive	inactive	–	inactive	inactive	inactive	–
Clc1cc(Cl)c(-c2cc(Cl)c(Cl)cc2Cl)cc1Cl	–	inactive	–	inactive	inactive	inactive	inactive	–	inactive	inactive	inactive	inactive	inactive	inactive	inactive	–	–	–	–	–
O=C(O)[C@H](O)[C@@H](O)C(=O)O	inactive	inactive	–	inactive	inactive	–	–	inactive	inactive	inactive	inactive	inactive	inactive	inactive	inactive	–	inactive	inactive	–	inactive
CC[C@]1(O)CC[C@H]2[C@@H]3CCC4=CCCC[C@@H]4[C@H]3CC[C@@]21C	–	inactive	inactive	inactive	inactive	inactive	–	inactive	–	inactive	inactive	inactive	inactive	inactive	inactive	–	–	–	inactive	–
CCN(CC)CCc1c[nH]c2ccccc12	inactive	inactive	–	inactive	inactive	–	–	–	inactive	inactive	inactive	inactive	inactive	inactive	inactive	inactive	inactive	–	inactive	inactive
CC(C)N(C(=O)SC/C(Cl)=C/Cl)C(C)C	inactive	inactive	inactive	inactive	inactive	inactive	inactive	inactive	inactive	inactive	inactive	inactive	inactive	inactive	inactive	inactive	inactive	–	–	–

Reference: PubChem BioAssay (Tox21)
